ST2 IL33 inh – inhibitors of human ST2 (IL1RL1) binding to IL-33 | AlphaLISA ST2-Fc/biotin-IL-33 interaction, 1 h | inhibition, % for hits at 17 µM | 78,000 compounds, 2.3% hits | AID 1259354; in the data active = inhibition above about 30%
Target sequence (Q01638 whole entry, looked up): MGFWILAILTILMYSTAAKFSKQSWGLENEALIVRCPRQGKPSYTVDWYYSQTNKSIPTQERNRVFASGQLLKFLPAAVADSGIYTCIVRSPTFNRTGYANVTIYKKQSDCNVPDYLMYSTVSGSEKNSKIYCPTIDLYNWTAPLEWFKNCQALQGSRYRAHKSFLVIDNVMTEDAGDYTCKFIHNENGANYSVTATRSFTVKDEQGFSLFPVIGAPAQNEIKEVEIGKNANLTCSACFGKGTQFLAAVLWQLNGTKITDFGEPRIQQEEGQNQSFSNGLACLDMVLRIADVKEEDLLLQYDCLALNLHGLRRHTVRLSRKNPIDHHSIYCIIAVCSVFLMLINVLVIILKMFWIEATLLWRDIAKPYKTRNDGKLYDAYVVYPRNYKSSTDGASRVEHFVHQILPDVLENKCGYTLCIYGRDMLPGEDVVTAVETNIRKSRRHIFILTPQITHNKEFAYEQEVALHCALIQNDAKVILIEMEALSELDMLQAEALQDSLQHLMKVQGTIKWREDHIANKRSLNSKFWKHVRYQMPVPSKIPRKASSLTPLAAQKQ
An asterisk follows results filed as active; i = inactive; ! = not confirmed by another sample. This excerpt belongs to a sample that is enriched for hits.

SMILES | ST2 IL33 inh
Cc1[nH]c2c(C)cccc2c(=O)c1CN1CCC(C)CC1 | i
Cc1noc(-c2ccnc(N3CCC4(CCNCC4)C3)c2)n1 | i
CCN(CC)Cc1cnc2c(C(=O)Nc3cccc(C(C)=O)c3)cnn2c1 | i
Cc1ccnc(CC(C)N(C)C(=O)c2ccc(N3CCN(C)CC3)cc2)c1 (configuration not stated) | i
Cc1nc(C(C)C)cc(N2CCCN(C(=O)c3ccco3)CC2)n1 | i
CCCCOC(=O)Nc1ccccc1F | i
COc1cc(NC(=O)NC[C@H]2O[C@@H](CO)[C@@H](O)[C@H]2N2CCN(C)CC2)cc(OC)c1 | i
Oc1cccc2ccc(/C=C/c3cc4c(cc3Cl)OCO4)nc12 | 32%*
Oc1ccccc1CN1CCCC(Nc2cccc(F)c2)C1 (configuration not stated) | i
CC(=O)Nc1ccc(S(=O)(=O)NCc2ccccc2)cc1 | i
Cn1c(=O)c2c(nc(OCCc3ccccc3)n2Cc2ccccc2F)n(C)c1=O | 30%*
COc1ccccc1N1CCN(Cc2cc(OC)c(O)c([N+](=O)[O-])c2)CC1 | i
CCc1cccc(C)c1NC(=O)c1ccc(-c2ccc(Cl)cc2)o1 | i
Cc1cccc(CC(=O)N2CCC(O)(C3CCN4Cc5ccccc5N=C34)CC2)c1 (configuration not stated) | i
O=C1CC(NCc2ccccn2)CN1CCCc1ccccc1 (configuration not stated) | 53%*
CC(=O)OCCn1nc(-c2ccccc2)c2ccccc2c1=O | i
N#CCc1nc(-c2ccc(-c3ccccc3)cc2)cs1 | i
Cc1ccc(-c2noc(CCC(=O)Nc3ccc4c(c3)OCO4)n2)cc1 | i
Cc1cc(C)c(S(=O)(=O)N2CCCC2=O)c(C)c1 | i
O=C(N[C@H]1CCN2C(=O)c3ccccc3NC(=O)[C@H]12)C1CCCC1 | i
COc1ccc(C=Nc2sc3c(c2C#N)CCCC3)cc1[N+](=O)[O-] | i
COc1ccc(C2C(C#N)=C(N)OC3=C2C(=O)CC(c2ccccc2)C3)cc1 (configuration not stated) | i
Cc1cc(CNC(=O)c2ccc(Cn3cnnn3)cc2)c2[nH]c(C)c(C)c2c1 | i
COc1cc(/C=C2/C=C(c3ccccc3)OC2=O)cc(OC)c1OC | 61%*
O=C(CSc1nc2c(c(=O)n1-c1ccc(F)cc1)SCC2)NCc1ccc(F)cc1 | i
SMILES | ST2 IL33 inh
Cc1ccc(NS(=O)(=O)c2cccc3c2C(=O)c2ccccc2C3=O)c(C)c1 | 64%*
COc1ccc(NC(=O)CN2CCN(Cc3ccc(F)cc3Cl)S2(=O)=O)cc1OC | i
O=[N+]([O-])c1ccc(-c2cn3cc(Br)ccc3n2)cc1 | 31%*
COc1cc(C2C(C(=O)Nc3ccc(C)cn3)=C(C)NC3=C2C(=O)CC(C)(C)C3)ccc1O (configuration not stated) | i
CC1=NN(c2ccccc2)C(=O)/C1=C/c1cccc(C(=O)O)c1 | i
Cc1ccc(S(=O)(=O)N2Cc3ccccc3CC2C(=O)Nc2ccc(Cl)cc2)cc1 (configuration not stated) | i
O=c1oc2cc([N+](=O)[O-])ccc2nc1C=C(O)c1ccco1 | i
CCOC(=O)CC1=C(C(=O)OCC)C(c2ccc(C)o2)C(C#N)=C(N)O1 (configuration not stated) | i
COc1ccccc1NC(=O)CSc1nc(O)cc(=O)n1-c1ccccc1C | i
Cc1cc(OCc2nc3ccccc3[nH]2)ccc1C(C)C | i
COc1ccc(C(=O)N[C@H]2CN[C@H](C(=O)N3C[C@H]4CC=CC[C@H]4C3)C2)cc1 | i
O=C(C[C@@H]1CCNC[C@@H]1Cc1cc(COc2ccccc2)on1)N1CCOCC1 | i
COc1cc(NC(=O)c2cc(-c3ccc(Br)cc3)on2)c(OC)cc1Cl | i
Cc1ccc2nc(NC(=O)c3cccc(Cl)c3)sc2c1 | i
COc1ccc(C2=C/C(=C3/c4ccccc4-c4ncccc43)C(=O)O2)c(OC)c1 | 31%*
O=C1C=CC(=NS(=O)(=O)c2ccccc2)C=C1Br | 31%*
Cc1ccc2nc(N=C(N)NC(=O)Cc3ccc(Cl)cc3)nc(C)c2c1 | 30%*
CC(C)c1nnsc1CN1CCCC(O)(CO)C1 (configuration not stated) | i
CCc1nc(-c2nccn2CC2CCN(C3CCCC3)CC2)c(C)[nH]1 | i
C=CCOc1ccc(Cl)cc1/C=C(\C#N)c1nc2ccccc2[nH]1 | i
CN(C(=O)c1cccs1)C(Cc1ccccc1)C1CCN(C(=O)C2=CCCC2)CC1 (configuration not stated) | i
O=C(O)CN=C(NS(=O)(=O)c1ccccc1)c1ccccc1 | 38%*
Cc1cccc(C(=O)Nc2cccc([N+](=O)[O-])c2C)c1 | i
COc1ccc2cc3cc(C(=O)N4CCCC(C)C4)oc3nc2c1 (configuration not stated) | i
CC(C)NC(=O)[C@@H](C)[C@@H]1CC[C@@]2(C)CC[C@H](NC(=O)c3cncnc3)[C@@H](C)[C@@H]2[C@H]1O | i
SMILES | ST2 IL33 inh
CCOC(=O)C1C(=O)C=C(c2cccs2)CC1c1cccc(F)c1 (configuration not stated) | 47%*
O=C(Nc1ccsc1)N[C@H]1C[C@H]2C(=O)NC[C@@H](CCC(=O)N3CCN(c4ccccn4)CC3)N2C1 | 52%*
CC1CCCN(C(=O)C2CCC(CNS(=O)(=O)c3cccc4nsnc34)CC2)C1 (configuration not stated) | i
COc1ccccc1-n1c(SCc2ccccc2)nc2c(c1=O)SCC2 | i
COc1cc(NC(=O)/C=C/c2ccc(Cl)cc2)ccc1NC(=O)c1ccco1 | i
O=C(NCc1ccccc1)C(Cc1ccccc1)N1C(=O)c2ccccc2C1=O (configuration not stated) | i
Cc1ccc(/C=C(/C#N)c2nc(-c3ccc(Br)cc3)cs2)o1 | 52%*
COc1cccc(NC(=O)CSc2c3c(nc4ccccc24)CCC3)c1 | i
CCOC(=O)CSc1nc2c(c(=O)n1-c1ccc(C)cc1)SCC2 | i
C[C@H]1[C@@H]2[C@@H](O)C([C@H](C)C(=O)NC(C)(C)C)CC[C@@]2(C)CC[C@@H]1NC(=O)COc1ccccc1 (some centres not stated) | i
CCN(CC)c1ccc(CNc2ccc3c(c2)ncn3C)cc1 | 50%*!
CC1=C[C@@H](CO)[C@H](C(C)C)C[C@H]1Cc1nnc(C)o1 | i
COc1ccc(CCN2C(=O)c3ccccc3C2(O)Cc2ccccc2)cc1OC (configuration not stated) | i
COc1ccc(-c2cc(C(F)(F)F)nc(NCc3ccco3)n2)cc1 | i
CCCC(=O)Nc1ccc(Nc2nc(C)cc(Nc3ccc(OC)cc3)n2)cc1 | i
CC(C)(C)C(=O)NCCCc1nc2ccccc2n1CC(=O)c1ccccc1 | i
O=C(COc1cc(=O)n2c(n1)SCCC2)c1ccccc1 | 64%*
COc1cccc(CC2CN(C(=O)CCn3c(C)cccc3=O)CCO2)c1 (configuration not stated) | i
CC(=O)c1ccc(N2CCN(C(=O)CCS(=O)(=O)c3cccc4nonc34)CC2)cc1 | i
O=C1c2ccccc2-c2nc(=O)c3c4c(sc3n21)CCCC4 | i
CO[C@H]1[C@H](NC(=O)c2ccccn2)c2ccccc2C12CCN(C(=O)CSc1ccccc1)CC2 | i
Cc1cccc(N2C(=O)CSC2c2ccc(Br)cc2)c1 (configuration not stated) | i
O=c1c2ccccc2n(Cc2cc(=O)n3ccccc3n2)c(=O)n1CCc1ccc(Cl)cc1 | i
O=C(Nc1nc(-c2ccc(Cl)cc2)cs1)c1cccs1 | i
Cc1csc(C(C)N(C)C(=O)CC2(c3ccccc3)CC(=O)N(Cc3ccncc3)C2=O)n1 (configuration not stated) | i
C=CCOc1ccc(C(O)=C2C(=O)C(=O)N(CCCn3ccnc3)C2c2ccco2)cc1 (configuration not stated) | i
